# GPR151 activ: activators of human GPR151, primary screen, cell-based, PathHunter beta-arrestin, luminescence; G-protein coupled receptor 151 (Homo sapiens), Q8TDV0; PathHunter beta-arrestin GPR151 cells; activation, % at 11.2 µM; 1% of 650,000 active; AID 1508602, 2020; in the data active = activation above about 4.9%;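 also: 0% = median of compound wells and 100% = cells with positive control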
# Target sequence (Q8TDV0 whole entry, looked up): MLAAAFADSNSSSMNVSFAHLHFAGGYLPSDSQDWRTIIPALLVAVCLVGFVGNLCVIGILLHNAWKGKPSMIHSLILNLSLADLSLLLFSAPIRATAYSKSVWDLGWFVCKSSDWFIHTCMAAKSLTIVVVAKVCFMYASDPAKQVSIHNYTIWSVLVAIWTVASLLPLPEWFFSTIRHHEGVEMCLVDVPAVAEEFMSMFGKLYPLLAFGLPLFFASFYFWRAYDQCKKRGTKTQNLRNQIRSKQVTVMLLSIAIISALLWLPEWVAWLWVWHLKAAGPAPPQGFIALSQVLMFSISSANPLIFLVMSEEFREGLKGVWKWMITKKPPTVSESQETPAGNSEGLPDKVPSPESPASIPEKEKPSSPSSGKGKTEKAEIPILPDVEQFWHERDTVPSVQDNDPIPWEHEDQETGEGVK
# FBW7 act: FBW7 E3 ligase activators, primary screen, biochemical, AlphaScreen, human; F-box/WD repeat-containing protein 7 (Homo sapiens), Q969H0; AlphaScreen FBW7–phospho-cyclin E peptide binding, activator screen; normalized activity (activation), % at 26.1 µM; 0.13% of 650,000 active; in the data active = normalized activity above about 1.9%;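 also: purified mutant Fbw7 with reduced substrate affinity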
# MITF primary: MITF inhibitors, primary screen, biochemical, AlphaScreen, human. Microphthalmia-associated transcription factor (Homo sapiens), O75030. AlphaScreen MITF homodimerization, bead proximity signal. inhibition, % at 2.6 µM. 0.91% of 650,000 active; in the data active = inhibition above about 50%;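 also: 0% = vehicle wells with protein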
# TEAD-YAP inh: TEAD-YAP interaction inhibition, primary screen, TEAD-YAP interaction inhibitor project, luminescence, HEK-TIYL cells; TEAD-Gal4/YAP UAS-luciferase luminescence; inhibition, % at 9.12 µM; 1.4% of 640,000 active; in the data active = inhibition above about 32%;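 also: 0% = median of test compound wells and 100% = reference inhibitor wells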
# GPR151 conf act: GPR151 activators, triplicate retest, confirmation, cell-based, PathHunter beta-arrestin, luminescence; 6,700 tested, under 10 active; activation, % at 11.2 µM; GPR151 PathHunter beta-arrestin cells, 90 min; % of EA-reagent control over plate median; shares compounds with GPR151 activ;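 active = mean percent activation across replicates above the confirmation screen cutoff of 4.91%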
# GPR119 ag: GPR119 activators in beta-arrestin cells, counter-screen for GPR151 activator project, cell-based, PathHunter beta-arrestin, luminescence, triplicate; 0.3% of 6,700 active; 90 min; 0 = compound-well median, 100 = enzyme-acceptor control; activation, % at 11.2 µM; AID 1508611, 2020; shares compounds with GPR151 activ;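 active = mean percent activation in the counterscreen above 29.09%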;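 also: counterscreen on off-target GPR119 to flag nonselective hits from the GPR151 activator screen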
# * hit, by the source's call; . = not tested or not shown. An excerpt weighted towards active compounds, which were near 3.5% of everything screened.
SMILES,GPR151 activ,FBW7 act,MITF primary,TEAD-YAP inh,GPR151 conf act,GPR119 ag
Cc1c(C(=O)N2CCN(c3ccccc3Cl)CC2)nnn1-c1nc2c(s1)CCCC2,9.4*,0,-6,1,1,-3
CCn1c(SCc2cccc(Br)c2)nnc1-c1cnccn1,7.4*,0,4,-5,0,-1
O=C(CN1CCCCC1)Nc1cc(C(F)(F)F)ccc1Cl,7.0*,0,1,4,0,2
COc1ccc(-c2csc(NC(=O)c3ccc(S(=O)(=O)N4CCCC4)cc3)n2)c(OC)c1,5.5*,0,6,6,1,20
O=C(CN(CC1CCCO1)C(=O)CCC(=O)Nc1nccs1)NCc1ccccc1 (stereo not drawn),9.4*,0,0,2,1,4
Cc1ccc(N(C(=O)C(Cl)(Cl)Cl)C2C=CS(=O)(=O)C2)cc1 (stereo not drawn),1,0,8,-2,.,.
Cc1cc(C(=O)N2C=CC(C(F)(F)F)=NCC2)nn1C,5.0*,0,4,-3,0,-3
Cc1ccc(C(=O)COC(=O)c2cccnc2N)cc1,-5,0,5,-19,.,.
CCOC(=O)CNC(=O)CSc1nnc(NC(=O)C(C)(C)C)s1,5.2*,0,-1,10,1,16
CCOc1cc(/C=C2/NC(=O)NC2=O)cc(Cl)c1OC(C)C,0,0,0,0,.,.
c1ccc(Nc2ncnc3nc(Nc4ccc(N5CCOCC5)cc4)[nH]c23)cc1,1,0,-12,-6,.,.
Cc1c(NC(=O)CSc2ccc(C(C)(C)C)cc2)c(=O)n(-c2ccccc2)n1C,8.2*,0,11,10,0,0
COc1ccccc1-c1nnc(C2CCN(S(=O)(=O)c3ccccc3)CC2)o1,5.8*,0,-5,0,0,-10
COc1ccccc1N1CCN(C(=O)CSc2nc3ccccc3[nH]2)CC1,6.0*,0,10,9,0,2
O=C(C1CCC(CNS(=O)(=O)c2cccc3nsnc23)CC1)N1CCCC1 (stereo not drawn),1,0,12,-3,.,.
CCOc1ccc(/C=N/c2ncn[nH]2)cc1,1,0,17,9,.,.
c1ccc(-c2nc(NCCCn3ccnc3)cc(-c3ccncc3)n2)cc1,-2,-1,44,-4,.,.
CC(C)(C)c1ccc(-c2nc(C#N)c(N3CCOCC3)o2)cc1,-2,0,-1,-1,.,.
O=C(CSc1nc2[nH]ncc2c(=O)n1-c1cccc(C(F)(F)F)c1)Nc1ccc2c(c1)OCCO2,0,0,8,27,.,.
COc1ccc(CN2CCN(C(=O)c3cccnc3)CC2)c(OC)c1OC,1,0,32,10,.,.
O=c1c2ccccc2ncn1CCCOc1ccccc1[N+](=O)[O-],4.9*,0,1,-85,1,-2
COc1ccc(N2C(=O)NC(=O)/C(=C/c3cccn3-c3cccc([N+](=O)[O-])c3)C2=O)cc1,4.9*,0,15,0,0,4
CCOC(=O)C(=O)NC(Cc1ccccc1)c1ccccc1 (stereo not drawn),1,0,13,2,.,.
O=C(Cc1cn(-c2ccc(Oc3ccccc3)nn2)c2ccccc12)NCCOc1ccccc1,3,0,14,-12,.,.
O=C(CCCn1c(SCc2ccccc2Cl)nc2ccccc2c1=O)NCc1cccc(Cl)c1,0,0,9,-3,.,.
CSc1nc2sccn2c(=O)c1C(=O)NCc1ccccc1Oc1ccccc1,17*,0,6,7,2,6
